Compounds without any hit were thinned out: in the full panel of roughly 79,000, 15% have a hit. Unmarked numbers belong to inactive results. Calls of active or inactive are those of the source. Rule as the data show it: active = growth inhibition above about 70%; inactive = the rest.
What was measured:
[1] = NCI Yeast Anticancer Drug Screen. Data for the rad50 strain (AID 155);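 also: 0% = growth of vehicle-only cultures of the same strain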; details: S. cerevisiae rad50 strain growth inhibition, active compounds read high
How it was run: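 Relative growth inhibition (compound vs vehicle) was measured in yeast with a defined repair-gene alteration.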

[2] = NCI Yeast Anticancer Drug Screen. Data for the mec2-1 strain (AID 157); details: S. cerevisiae mec2-1 strain, active compounds read high
How it was run: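 Using mec2-1 yeast: add compound, measure growth, express inhibition versus vehicle-treated cultures.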

[3] = NCI Yeast Anticancer Drug Screen. Data for the sgs1 mgt1 strain (AID 161);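 also: 0% = growth of cultures given vehicle only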; details: S. cerevisiae sgs1 mgt1 strain, active compounds read high
How it was run: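 Compounds are added to genetically altered yeast, and growth is compared with cultures given vehicle alone to give percent inhibition.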

[4] = NCI Yeast Anticancer Drug Screen. Data for the cln2 rad14 strain (AID 165);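 also: 0% = growth equal to vehicle treated cultures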; details: S. cerevisiae cln2 rad14 strain, active compounds read high
How it was run: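 Yeast strain cln2 rad14, bearing defects in cell cycle control and DNA repair, serves as the test system; values reflect growth inhibition compared with vehicle.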

[5] = NCI Yeast Anticancer Drug Screen. Data for the bub3 strain (AID 167); details: S. cerevisiae bub3 mutant strain, active compounds read high
How it was run: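 Screening used yeast with an engineered genetic alteration affecting cell cycle control. Compound-exposed cultures were compared with vehicle cultures, and reduced growth was taken as inhibition.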

[6] = NCI Yeast Anticancer Drug Screen. Data for the mlh1 rad18 strain (AID 175); details: S. cerevisiae mlh1 rad18 strain growth inhibition, active compounds read high
How it was run: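 Steps: expose repair-defective yeast to compound; measure growth; express inhibition against vehicle-treated controls.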

[7] = at 5.0 µM (retest, dose inferred, filed as 0.5)
[8] = at 50.0 µM (retest, dose inferred, filed as 5.0)

SMILES	growth inhibition [1, 7]	growth inhibition [1, 8]	growth inhibition ([1]; at 50.0 µM)	growth inhibition [2, 7]	growth inhibition [2, 8]	growth inhibition ([2]; at 50.0 µM)	growth inhibition [3, 7]	growth inhibition [3, 8]	growth inhibition ([3]; at 50.0 µM)	growth inhibition [4, 7]	growth inhibition [4, 8]	growth inhibition ([4]; at 50.0 µM)	growth inhibition [5, 7]	growth inhibition [5, 8]	growth inhibition ([5]; at 50.0 µM)	growth inhibition [6, 7]	growth inhibition [6, 8]	growth inhibition ([6]; at 50.0 µM)
CC(C)C(C)(C(=O)O)C(C)C	0%	1%	13.8%	3%	2%	2.1%	2%	3%	5.6%	-3%	4%	67%	-1%	0%	-5.5%	1%	0%	2.75%
C=C1CC(c2ccc(OCCCN3C(=O)c4ccccc4C3=O)cc2)OC1=O (centres undefined)	33%	71% (active)	10.1%	30%	82% (active)	-3.6%	28%	67%	15%	23%	63%	29.1%	33%	80% (active)	8.8%	34%	86% (active)	-6%
Cc1cc2c(C(C)C)c(O)c(O)c(C=Nc3ccc(C(=O)O)cc3)c2c(O)c1-c1c(C)cc2c(C(C)C)c(O)c(O)c(C=Nc3ccc(C(=O)O)cc3)c2c1O	14%	97% (active)	91.8% (active)	27%	98% (active)	91.2% (active)	34%	97% (active)	61.4%	-3%	95% (active)	73.3% (active)	4%	98% (active)	58.5%	40%	98% (active)	86.3% (active)
CCCCP(CCCC)(CCCC)=C(C(=O)OC)C(C(=O)OC)=C1SC(C(=O)OC)=C(C(=O)OC)S1	18%	39%	-4.9%	4%	16%	10.3%	63%	26%	-9.3%	47%	38%	13.1%	79% (active)	47%	-7.6%	23%	51%	4.8%
Cc1ccc(S(=O)(=O)OC2COC3C(OS(=O)(=O)c4ccc(C)cc4)COC23)cc1 (centres undefined)	-2%	-13%	19.6%	-7%	4%	9.8%	12%	-27%	26.4%	1%	-5%	46%	0%	-11%	96.6% (active)	-39%	-63%	4%
C=C1C(C2(C)C(OC(C)=O)CC(=O)OC(C)(COC(C)=O)C2CC(=O)OC)C(OC=O)C(OC(=O)C(O)C(C)CC)C2(C)C(c3ccoc3)CC(=O)C12O (centres undefined)	-15%	-28%	76.9% (active)	-5%	-16%	68.7%	4%	-32%	57.5%	-6%	0%	81.5% (active)	-36%	-23%	79.8% (active)	-2%	-53%	90% (active)
CCC(C)N(C(=O)c1ccccc1)c1ccccc1 (centres undefined)	-1%	-2%	2.8%	1%	-1%	6.15%	2%	-3%	-7.35%	0%	3%	39.8%	-3%	-1%	-4.45%	-3%	2%	-3.65%
C(=C\[P+](c1ccccc1)(c1ccccc1)c1ccccc1)/c1ccccc1	86% (active)	99% (active)	98.8% (active)	94% (active)	99% (active)	99.7% (active)	80% (active)	99% (active)	99.2% (active)	76% (active)	98% (active)	98.1% (active)	85% (active)	98% (active)	98.8% (active)	91% (active)	98% (active)	99.1% (active)
O=S1(=O)C(Br)=Cc2ccccc21	16%	99% (active)	99.3% (active)	-6%	99% (active)	99.3% (active)	25%	99% (active)	98.7% (active)	17%	99% (active)	97.7% (active)	13%	99% (active)	99.4% (active)	23%	99% (active)	98.7% (active)
CCO/C=C1N=C(/C=C/c2ccccc2Cl)OC/1=O	-6%	84% (active)	65%	13%	58%	45.4%	9%	52%	50.2%	9%	81% (active)	20.2%	13%	81% (active)	36.9%	-2%	86% (active)	71.7% (active)
Cc1cc(C)c([O-])c(-[n+]2c(-c3ccccc3)cc(-c3ccccc3)cc2-c2ccccc2)c1	14%	14%	90.8% (active)	1%	1%	92.5% (active)	22%	22%	91% (active)	-8%	-8%	89.8% (active)	-2%	-2%	92.2% (active)	3%	3%	89.7% (active)
O=C(/C=C/c1cccnc1)c1cc(Cl)ccc1O	3%	61%	86.9% (active)	3%	40%	23.9%	-3%	22%	56.9%	1%	24%	26.6%	1%	71% (active)	5.2%	5%	48%	42.5%
CC1C(=O)C(C)C(c2ccccc2)N(C)C1c1ccccc1 (centres undefined)	81% (active)	98% (active)	99% (active)	42%	99% (active)	99.1% (active)	81% (active)	98% (active)	99.3% (active)	31%	98% (active)	99% (active)	42%	95% (active)	99.4% (active)	63%	98% (active)	99.1% (active)
CCCCCCCCCSC(=S)N(C)NC(=O)c1ccccn1	14%	70% (active)	89% (active)	6%	81% (active)	94% (active)	4%	82% (active)	93.8% (active)	-3%	71% (active)	92.1% (active)	-7%	78% (active)	92% (active)	8%	85% (active)	93.7% (active)
CC1CC(OC(=O)Nc2ccccc2)CC(C)(C)C1 (centres undefined)	-33%	76% (active)	78.8% (active)	9%	74% (active)	80.6% (active)	-6%	87% (active)	91.5% (active)	4%	81% (active)	66.8%	10%	83% (active)	90.3% (active)	4%	87% (active)	85.6% (active)
N#CC1C(=O)NC(=O)C(C#N)C1c1c(Cl)cccc1Cl (centres undefined)	5%	72% (active)	96.2% (active)	1%	55%	92.5% (active)	4%	91% (active)	94% (active)	8%	28%	48.1%	-7%	74% (active)	91% (active)	1%	93% (active)	94.7% (active)
Cc1cc(C)c(O)c(C2CC3CCC2(C)C3(C)C)c1 (centres undefined)	2%	87% (active)	95.6% (active)	1%	92% (active)	95% (active)	5%	91% (active)	95.8% (active)	4%	91% (active)	95.2% (active)	7%	92% (active)	96.5% (active)	-1%	94% (active)	95.5% (active)
Cc1ccc(N2C(N)=C(C#N)C(C#N)(C#N)C2c2ccccc2)cc1 (centres undefined)	22%	70% (active)	31.1%	26%	82% (active)	38.1%	20%	51%	55%	14%	41%	24.4%	25%	50%	64.7%	25%	88% (active)	90.5% (active)
